Ba/F3 V617F tox – loss of viability in JAK2V617F-driven Ba/F3 cells. AID 1446. inhibition, % at 5.6 µM. Ba/F3 EpoR-JAK2V617F viability, ATP luminescence. hit rate 1.1% among 220,000;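 active = inhibition above the campaign mean plus 3 SD over all tested compounds, cut at about 24% in these data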;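 also: cytokine-independent growth of Ba/F3 cells driven by EpoR plus mutant JAK2; 0% = DMSO-treated cells and 100% = JAK inhibitor I control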
IEC-6 tox-1 – kills IEC-6 intestinal cells in KLF5 counter-screen; IEC-6 cytotoxicity, luminescence viability; inhibition, % at 5 µM; hit rate 0.78% among 290,000;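 also: 0% = plate median of test compound wells and 100% = cytotoxic reference compound wells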
DNA FID counter – counter-screen for HCV NS3 helicase inhibitors: DNA intercalator displacement; DNA fluorescent intercalator displacement, fluorescence; inhibition, % at 7.9 µM; hit rate 0.17% among 290,000; in the data active = inhibition above about 37%;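 also: 0% = vehicle and 100% = reference compound; higher means more ethidium bromide displaced from hairpin DNA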
GPR7 antagonist – antagonists of human GPR7 (neuropeptides B/W receptor 1). GPR7-expressing cells, fluorescence antagonist assay. hit rate 1.1% among 290,000. P48145. inhibition, % at 4.4 µM; in the data active = inhibition above about 16%, passing the limit was not always enough;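 also: cells stimulated with the agonist NPW; 0% = agonist with vehicle and 100% = vehicle without agonist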
Target sequence (P48145 whole entry, looked up): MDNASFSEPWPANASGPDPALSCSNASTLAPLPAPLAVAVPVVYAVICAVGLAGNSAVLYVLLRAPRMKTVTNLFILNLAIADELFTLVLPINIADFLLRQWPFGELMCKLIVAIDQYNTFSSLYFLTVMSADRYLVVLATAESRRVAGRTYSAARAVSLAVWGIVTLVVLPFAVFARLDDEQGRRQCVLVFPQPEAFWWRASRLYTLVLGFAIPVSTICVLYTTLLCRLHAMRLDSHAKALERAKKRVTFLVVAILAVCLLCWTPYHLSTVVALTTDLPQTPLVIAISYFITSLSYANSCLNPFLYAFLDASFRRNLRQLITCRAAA
BaF3 tox – reduces parental Ba/F3 cell viability, JAK2V617F counter-screen | CellTiter-Glo ATP luminescence | inhibition, % at 5.6 µM | hit rate 1.1% among 220,000;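 active = inhibition above a per-campaign cutoff, the mean inhibition of all tested compounds plus 3 SD, cut at about 27% in these data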;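 also: 0% = DMSO wells and 100% = JAK Inhibitor I control wells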
KLF5 inh – suppresses KLF5 promoter-driven expression; DLD-1 KLF5 promoter-luciferase reporter, luminescence; inhibition, % at 5 µM; hit rate 0.23% among 290,000; AID 1700;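 active = inhibition above a per-plate limit of that plate's mean compound inhibition plus 3 SD, cut at about 60% in these data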;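 also: 0% = DMSO wells and 100% = LY294002 at 200 µM; higher means less KLF5 promoter-driven luciferase light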
KLF5 inh confirm – KLF5 inhibition, confirmation assay; hit rate 79% among 610; inhibition, % at 4 µM; shares compounds with KLF5 inh; DLD-1 KLF5 promoter firefly luciferase reporter, luminescence;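 active = inhibition above a set limit taken from the earlier primary screen, cut at about 63% in these data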;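 also: 0% = DMSO wells and 100% = LY294002 at 200 µM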
IEC-6 tox-2 – counter-screen for KLF5 inhibitors: cytotoxicity in rat IEC-6 cells; shares compounds with KLF5 inh; IEC-6 rat intestinal cells, viability luminescence; inhibition, % at 4 µM; hit rate 56% among 610; AID 1905; in the data active = inhibition above about 23%;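 also: cells exposed to compounds for 48 hours before viability read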
IEC-6 tox confirm – IEC-6 cytotoxicity, confirmation assay; AID 1907; hit rate 63% among 1,900; shares compounds with IEC-6 tox-1; inhibition, % at 5 µM; IEC-6 rat intestinal epithelial viability, luminescence;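 also: 0% = vehicle and 100% = reference cytotoxic drug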
An asterisk follows results filed as active. An excerpt weighted towards active compounds, which were near 2.6% of everything screened. Rule as the data show it, unless noted: active = inhibition above about 22%; inactive = the rest.

For O=C(Cc1ccc(N2CCNC2=O)cc1)N1CCCC(Nc2cccc(F)c2)C1 (configuration not stated) the results were IEC-6 tox-1 71*, DNA FID counter -41, GPR7 antagonist 7, KLF5 inh 70*, KLF5 inh confirm 71*, IEC-6 tox-2 47* and IEC-6 tox confirm 56*.
CCCC1=Nc2cc(C(=O)NCCCOCC)ccc2Sc2ccccc21 was read as Ba/F3 V617F tox 93*, IEC-6 tox-1 97*, DNA FID counter -57, GPR7 antagonist 0, BaF3 tox 91*, KLF5 inh 80*, KLF5 inh confirm 86*, IEC-6 tox-2 71* and IEC-6 tox confirm 74*.
`O=C1[C@@H]2Cc3c([nH]c4ccccc34)C(c3ccc([N+](=O)[O-])cc3)N2C(=O)CN1C1CC1` (some centres not stated) gave IEC-6 tox-1 80*, DNA FID counter -2, GPR7 antagonist -3, KLF5 inh 69*, KLF5 inh confirm 75*, IEC-6 tox-2 45* and IEC-6 tox confirm 50*.
Cc1ccc(S(=O)(=O)N2CCOCC2)cc1NC(=O)Cn1ccsc1=N was read as Ba/F3 V617F tox 1, IEC-6 tox-1 2, DNA FID counter 2, GPR7 antagonist -11, BaF3 tox 5 and KLF5 inh -23.
Screening COc1ccc(C)cc1Nc1c2c(nc3ccccc13)CCC2 returned IEC-6 tox-1 88*, DNA FID counter 1, GPR7 antagonist 8, KLF5 inh 62*, KLF5 inh confirm 87*, IEC-6 tox-2 70* and IEC-6 tox confirm 55*.
For COc1ccc(OC)c(N2CC(O)(c3ccccc3)[N+]3=C2SCCC3)c1 (configuration not stated) the results were Ba/F3 V617F tox 16, IEC-6 tox-1 7, DNA FID counter 7, GPR7 antagonist -2, BaF3 tox 7 and KLF5 inh 8.
Cc1cc(C(=O)c2ccc(Cl)cc2)c(NC(=O)CCl)s1 was read as Ba/F3 V617F tox -2, IEC-6 tox-1 -4, DNA FID counter -2, GPR7 antagonist -3, BaF3 tox 7 and KLF5 inh -34.
Cc1ccc(S(=O)(=O)Nc2cc(Cl)c(O)c3ncccc23)cc1 was read as IEC-6 tox-1 6, DNA FID counter -10, GPR7 antagonist -14, KLF5 inh 68*, KLF5 inh confirm 79* and IEC-6 tox-2 7.
Screening O=C(CC1S/C(=N/N=C/c2ccco2)NC1=O)Nc1cccc(Cl)c1Cl (configuration not stated) returned Ba/F3 V617F tox -2, IEC-6 tox-1 -5, DNA FID counter -5, GPR7 antagonist -16, BaF3 tox 2 and KLF5 inh -4.
For Oc1cc2ccccc2cc1-c1nnc2n1-c1ccccc1SC2 the results were Ba/F3 V617F tox 4, IEC-6 tox-1 0, DNA FID counter -15, GPR7 antagonist -3, BaF3 tox 4 and KLF5 inh -17.
Screening CN1/C(=C\C(=O)c2cccc(S(=O)(=O)N3CCCCC3)c2)C(C)(C)c2ccccc21 returned Ba/F3 V617F tox -2, IEC-6 tox-1 5, DNA FID counter -2, GPR7 antagonist -10, BaF3 tox -2 and KLF5 inh 0.
Screening c1cc2c(cc1C1=NNC(=NC3CC3)SC1)OCCO2 returned Ba/F3 V617F tox 9, IEC-6 tox-1 4, DNA FID counter -2, GPR7 antagonist 3, BaF3 tox 12, KLF5 inh 79*, KLF5 inh confirm 102* and IEC-6 tox-2 30*.
COc1ccccc1N1CCN(C(=O)C2c3ccccc3Oc3ccccc32)CC1 was read as Ba/F3 V617F tox 83*, IEC-6 tox-1 82*, DNA FID counter -41, GPR7 antagonist 14, BaF3 tox 78*, KLF5 inh 70*, KLF5 inh confirm 70*, IEC-6 tox-2 57* and IEC-6 tox confirm 57*.
For CCOC(=O)c1sc(NC(=O)c2cc3ccccc3o2)nc1C the results were Ba/F3 V617F tox 4, IEC-6 tox-1 6, DNA FID counter -1, GPR7 antagonist -7, BaF3 tox 2, KLF5 inh 82*, KLF5 inh confirm 62* and IEC-6 tox-2 -4.
`CCOc1ccccc1NC(=O)c1nnn(CC(=O)Nc2ccc3c(c2)OCO3)c1N` gave IEC-6 tox-1 3, DNA FID counter -5, GPR7 antagonist -1 and KLF5 inh 22.
Screening O=[N+]([O-])c1ccc(N2CCCCC2)cn1 returned Ba/F3 V617F tox -4, IEC-6 tox-1 0, DNA FID counter -8, GPR7 antagonist 4, BaF3 tox 3 and KLF5 inh -25.
Screening CC1CCN(Cc2c(C(=O)N/N=C/c3cc(Cl)ccc3O)nnn2-c2nonc2N)CC1 returned IEC-6 tox-1 50*, DNA FID counter -12, GPR7 antagonist 2, KLF5 inh 69*, KLF5 inh confirm 86*, IEC-6 tox-2 42* and IEC-6 tox confirm 49*.
Screening CCCCN(CCCC)S(=O)(=O)c1ccc(SCC(=O)OCC)c([N+](=O)[O-])c1 returned Ba/F3 V617F tox -6, IEC-6 tox-1 -2, DNA FID counter -12, GPR7 antagonist 0, BaF3 tox 2 and KLF5 inh -39.
Cc1cc(C(=O)Cn2ncc(Cl)c(Cl)c2=O)c(C)n1CC(F)(F)F was read as Ba/F3 V617F tox 44*, IEC-6 tox-1 100*, DNA FID counter -32, GPR7 antagonist -12, BaF3 tox 79*, KLF5 inh 82*, KLF5 inh confirm -1, IEC-6 tox-2 19 and IEC-6 tox confirm 19.
Cc1ccc2c(C)ccc(O)c2n1 was read as Ba/F3 V617F tox 1, IEC-6 tox-1 1, DNA FID counter -6, GPR7 antagonist -3, BaF3 tox 5 and KLF5 inh -28.
For O=C(Nc1ccccc1Cl)N1CCN(c2ccccn2)CC1 the results were Ba/F3 V617F tox 2, IEC-6 tox-1 -6, DNA FID counter -11, GPR7 antagonist -15, BaF3 tox 6 and KLF5 inh -33.
`NC(N)=NC(N)=Nc1ccc2ccccc2c1` gave Ba/F3 V617F tox 15, IEC-6 tox-1 2, DNA FID counter 0, GPR7 antagonist -21, BaF3 tox 2 and KLF5 inh -18.
`O=C(N/N=C/c1cccc(Oc2ccccc2)c1)c1ccccc1F` gave IEC-6 tox-1 28*, DNA FID counter -23, GPR7 antagonist 0, KLF5 inh 64*, KLF5 inh confirm 66*, IEC-6 tox-2 2 and IEC-6 tox confirm 21.

Compound activity deposited in PubChem BioAssay by The Scripps Research Institute Molecular Screening Center.
